The source of these data is PubChem BioAssay (NCI).

SMILES strings stand for the structures. Compounds without any hit were thinned out: in the full panel of roughly 83,000, 20% have a hit.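 Method: cells in 96-well plates; compound added at one concentration; 48 h incubation; percent growth measured; values under 10 scored active.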 Values without a mark were called inactive. Calls of active or inactive are those of the source.

Holding throughout (experiment): NCI-60 one-dose screen, 48 h (100 = growth as untreated, 0 = no growth, -100 = all killed)
What all share (settings): 10 µM unless noted

Experiment [1] concerns DU-145 prostate.
Experiment [2] has as its system K-562 leukemia.
Experiment [3] deals with MALME-3M melanoma.
The test system of experiment [4] is MDA-MB-231 breast.
The test system of experiment [5] is RXF 393 renal.
Experiment [6] has as its system SF-268 CNS.
Experiment [7] has as its system SF-295 CNS.
For experiment [8], the system named is SF-539 CNS.
In experiment [9] the test system is UACC-257 melanoma.
In experiment [10] the test system is M14 melanoma.
Experiment [11] deals with HCT-15 colon.
Experiment [12] relates to HT29 colon.
For experiment [13], the system named is SNB-75 CNS.
Experiment [14] deals with SNB-19 CNS.
The subject of experiment [15] is U251 CNS.
The subject of experiment [16] is PC-3 prostate.
Experiment [17] has as its system SK-MEL-5 melanoma.
The test system of experiment [18] is UACC-62 melanoma.
For experiment [19], the system named is LOX IMVI melanoma.
For experiment [20], the system named is SK-MEL-28 melanoma.

Consider `CCOC(=O)c1c[nH]c2cc(OCC3CC3)c(OCC3CC3)cc2c1=O`, for which the growth is 102% in [1]; 121% in experiment [2]; 106% in experiment [3]; 119% in experiment [4]; 114% in experiment [5]; 109% in experiment [6]. Moreover, the growth in experiment [7] is 103%; in experiment [8] it was 105%; in [9] it was 115%; in experiment [10], 115%; in experiment [11], 104%; in [12] it was 111%. For the same compound, the growth in [13] is 114%; in experiment [14], 117%; in experiment [15] it was 119%; in experiment [16] it was 95.1%; in experiment [17] it was 112%; in experiment [18] it was 104%. Further, the growth is 113% in experiment [19] and 110% in [20].

Take `O=C1/C(=C/c2ccc(OCc3ccccc3)cc2)Oc2cc(OCCN3CCCCC3)ccc21`: the growth in experiment [1] was 91.9%; in experiment [2], 9.17% (active); in [3] it was 67.8%; in [4], 80.9%; in experiment [5], 60.8%; in experiment [6] it was 77.4%. Further, the growth in [7] is 92.9%; in experiment [8], 69.5%; in [9], 90%; in [10], 60.8%; in experiment [11] it was 14%; in experiment [12] it was 33.2%. The growth in experiment [13] is 83%; in [14] it was 94.3%; in [15], 69.8%; in experiment [16], 74.9%; in experiment [17], 61.6%; in [18], 61%. Besides, the growth in [19] is 52.3%; in experiment [20], 78.4%.

With `CCCCN(CCCC)CC(O)c1ccc(OCc2ccccc2)c2ccccc12` (stereo not given), the growth was 89.6% in [1]; -4.85% (active) in experiment [2]; 58.6% in experiment [3]; 74.9% in experiment [4]; 106% in experiment [5]; 74.5% in [6]. Further, the growth in [7] was 48.6%; in [8], 101%; in [9], 90.2%; in experiment [10], 72.2%; in experiment [11], 69.7%; in experiment [12] it was 19.1%. In addition, the growth in experiment [13] was 80.4%; in [14] it was 96.7%; in experiment [15], 98.2%; in experiment [16], 63.6%; in experiment [17] it was 101%; in experiment [18], 95.5%. In addition, the results for the growth in experiment [19] and in [20] were 60.8% and 109%, respectively.

For `CC1(C)CC[C@]23CC[C@]4(C)[C@H](CC[C@@H]5[C@@]6(C)C/C(=C/c7ccncc7)C(=O)C(C)(C)[C@@H]6CC[C@]54C)[C@H]2[C@H]1OC3=O`, the growth in [1] is 80.5% [100 µM]; in experiment [2], 50.7% [100 µM]; in [3], 67.6% [100 µM]; in experiment [4] it was 37.5% [100 µM]; in [5], 43.6% [100 µM]; in experiment [6], 42.7% [100 µM]. Further, the growth is 25.1% [100 µM] in experiment [7]; 6.84% [100 µM] (active) in [8]; 84.5% [100 µM] in [9]; 79.3% [100 µM] in [10]; 76.5% [100 µM] in experiment [11]; 71.5% [100 µM] in [12]. Besides, the growth in experiment [13] was -49.9% [100 µM] (active); in experiment [14], 17.3% [100 µM]; in [15], 39.2% [100 µM]; in experiment [16] it was 50.5% [100 µM]; in experiment [17] it was 36.3% [100 µM]; in experiment [18], 56.4% [100 µM]. Further, the growth is 76.7% [100 µM] in experiment [19] and 87.7% [100 µM] in experiment [20].

As to `C[C@@H]1C[C@H]2C(=O)O[C@@H](C)[C@H](NC(=O)[C@H](Cc3cc(F)cc(F)c3)NC(=O)Nc3ccc(C4CC4)cc3F)C(=O)N3CCC[C@H]3C(=O)N3CCCC[C@H]3C(=O)N[C@@H](C)C(=O)N2C1`, the growth in experiment [1] is 21.8%; in [2] it was 17.5%; in experiment [3], 18.5%; in experiment [4], -14.4% (active); in [5] it was -1.09% (active); in experiment [6], 22.5%. Besides, the growth was -1.67% (active) in experiment [7]; 24.7% in [8]; 6.5% (active) in [9]; 10.7% in experiment [10]; 6.12% (active) in experiment [11]; 10.5% in [12]. Besides, the growth is 6.49% (active) in experiment [13]; 15.8% in experiment [14]; 20.3% in [15]; 12% in experiment [16]; -47.6% (active) in experiment [17]; 3.87% (active) in [18]. Besides, the results for the growth in [19] and in [20] were 19.2% and 18.3%, respectively.

Consider `NS(=O)(=O)c1ccc(CCN2C(=O)/C(=C\c3ccccc3)C=C2c2ccc(Cl)cc2)cc1`, for which the growth was 115% in [1]; 94.8% in experiment [2]; 95.1% in experiment [3]; 86.2% in [4]; 91% in [5]; 90.6% in experiment [6]. In addition, the growth is 100% in [7]; 99.9% in [8]; 104% in experiment [9]; 99% in experiment [10]; 99.2% in experiment [11]; 107% in experiment [12]. Also, the growth was 59.3% in experiment [13]; 87% in [14]; 98.9% in experiment [15]; 90% in [16]; 98.7% in experiment [17]; 81.9% in experiment [18]. Also, the growth in experiment [19] is 99.8%; in experiment [20], 101%.

Regarding `CCOc1ccc2sc(NS(=O)(=O)c3ccc(N)cc3)nc2c1`, the growth in experiment [1] is 119%; in [2], 103%; in experiment [3] it was 118%; in [4], 106%; in experiment [5], 104%; in [6], 110%. Further, the growth in [7] was 109%; in experiment [8], 99.5%; in experiment [9], 111%; in experiment [10], 109%; in experiment [11] it was 107%; in experiment [12], 109%. Further, the growth was 98.2% in experiment [13]; 103% in experiment [14]; 99.5% in [15]; 119% in [16]; 106% in experiment [17]; 93% in experiment [18]. Moreover, the growth in experiment [19] was 105%; in experiment [20] it was 117%.
